Laboratory results as given in PubChem BioAssay AID686979 (National Center for Advancing Translational Sciences (NCATS), 2013).
Where “and” joins values, the source holds several entries; their conditions need not be identical. Equal entries are not always repeated. The whole screen tested about 420,000 compounds, of which about 50,000 (12%) were called active. Where a call stands in place of a potency, no number is given. Inconclusive results (about 26%) are left out. This excerpt belongs to a sample that is enriched for actives. A number with no mark means an inactive call. Calls come from the whole dose curve; as a rule, active = well fitted inhibition curve with a large enough effect; inconclusive = small, poorly fitted or top-dose-only effect; inactive = flat fitted curve, though single readings scatter.

Test: qHTS for Inhibitors of human tyrosyl-DNA phosphodiesterase 1 (TDP1): qHTS in cells in presence of CPT; note: nearly all actives have a fitted effect of over 55% in size
Settings: chicken DT40 Tdp1-/-;hTDP1 cells + 20 nM CPT, ATP luminescence, 48 h; series mostly up to 46.2 µM
Method in brief: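 Chicken DT40 Tdp1-/- cells complemented with human TDP1, 400 cells/well, exposed to compounds plus 20 nM camptothecin for at least 48 h at 37 C; viability read as ATP content by CellTiter-Glo luminescence.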
Potency is the fitted concentration of half-maximal effect.

Q: Which Potency does the source give for `CN1CCN(C(=O)O[C@@H]2c3nccnc3C(=O)N2c2ccc(Cl)cn2)CC1` here?
A: inactive

Q: Which Potency does the source give for `CCOC(=O)CNC(=O)N1Cc2cc(N3CCCCC3)ccc2-n2nncc2C1` here?
A: inactive

Q: With `CC(Cc1ccccc1)NC=O` (stereo not drawn) as the compound, how does the Potency read?
A: inactive

Q: For `CC(C)(c1ccc(OC[C@@H]2CO2)cc1)c1ccc(OC[C@H]2CO2)cc1`, which Potency is on record?
A: 10.6 µM (active)

Q: With `Cc1ccccc1N1C(=O)NC(=O)/C(=C\c2cc(C)n(C)c2C)C1=O` as the compound, how does the Potency read?
A: inactive

Q: Which Potency does the source give for `Cc1nc2ccccc2c(=O)n1-c1ccc(Cl)cc1Cl` here?
A: 13 µM (active)

Q: For `CNC(=S)N/N=C1\C2CN3CCN(C2)CC1(c1ccccc1)C3`, which Potency is on record?
A: inactive

Q: Which Potency does the source give for `CCOP(=S)(OCC)SCOC(=O)NCC(=O)OC` here?
A: inactive

Q: For `ClCCN(CCCl)c1ccc(C=Nc2ccc(/C=C/c3ccnc4ccccc34)cc2)cc1`, which Potency is on record?
A: 10 µM (active)

Q: With `Cc1ccc2c(c1)C1CN(C)CCC1N2C(=O)Cn1nnc(-c2ccccc2F)n1` (stereo not drawn) as the compound, how does the Potency read?
A: inactive

Q: With `Cc1nc2nc(C)c(CCC(=O)N3CCC4(CC3)OCCO4)c(C)n2n1` as the compound, how does the Potency read?
A: inactive

Q: Which Potency does the source give for `OCC#CC[N+]1(CC#Cc2ccccc2)CCCC1` here?
A: inactive

Q: With `COc1c(O)ccc2c1-c1c3c(cc4c1C(C2)N(C)CC4)OCO3` (stereo not drawn) as the compound, how does the Potency read?
A: inactive

Q: With `CC(Cc1ccccc1)NCCC(c1ccccc1)c1ccccc1` (stereo not drawn) as the compound, how does the Potency read?
A: 9.2 µM (active)

Q: Which Potency does the source give for `COc1cc(-n2c(=S)[nH]c3ccc(C)cc3c2=O)c(Cl)cc1Cl` here?
A: 8.2 µM (active)

Q: With `CC(C)c1ccc(OCC(=O)N2CCN(C)CC2)c(Br)c1` as the compound, how does the Potency read?
A: inactive

Q: For `Nc1ccc([N+](=O)[O-])cc1`, which Potency is on record?
A: inactive

Q: For `COC(=O)C1=C(c2ccccc2)C[C@@H]2CC[C@H]1N2C(=O)N1CCCCC1`, which Potency is on record?
A: 5.8 µM (active)

Q: Which Potency does the source give for `COC(=O)CN1C(=O)C2(C(C(=O)OC)=C(N)Oc3ccccc32)C2=C1CC(C)(C)CC2=O` (stereo not drawn) here?
A: inactive

Q: Which Potency does the source give for `O=C(O)COc1ccccc1/C=C1\C(=O)NC(=O)N(CCC2=CCCCC2)C1=O` here?
A: inactive

Q: For `Cc1ccc(-n2c(O)c(C=NCC3CCCO3)c(=O)[nH]c2=O)c(C)c1` (stereo not drawn), which Potency is on record?
A: inactive

Q: With `CC(C)(Cc1c[nH]c2ccc(Cl)cc12)NCCOc1ccccc1OCC1CC1` as the compound, how does the Potency read?
A: 21.1 µM (active) and 6.51 µM (active)

Q: For `CC1N=C(N)OC1c1ccccc1` (stereo not drawn), which Potency is on record?
A: inactive

Q: Which Potency does the source give for `CC1CNCCN1c1ccc(Cl)cc1` (stereo not drawn) here?
A: inactive

Q: Which Potency does the source give for `CC(C)c1c(CN(C)C(C)Cc2ccccc2)n(C)n(-c2ccccc2)c1=O` (stereo not drawn) here?
A: inactive

Q: Which Potency does the source give for `COc1ccc(-c2cc(NC=O)c3ncc(-c4cc(OC)c(OC)c(OC)c4)n3c2)c(OC)c1` here?
A: 0.58 µM (active)

Q: With `COc1ccc(-c2nc(CS(=O)CC(=O)N3CCC4(CC3)OCCO4)c(C)o2)cc1` (stereo not drawn) as the compound, how does the Potency read?
A: inactive

Q: For `O=C(N/N=C/c1c(O)n(C2CC2)c(=S)[nH]c1=O)c1ccccc1`, which Potency is on record?
A: inactive

Q: For `NC(=O)Nc1cccc(C(F)(F)F)c1`, which Potency is on record?
A: inactive

Q: With `O=C1C2(Cl)C3(Cl)C4(Cl)C(Cl)(Cl)C5(Cl)C3(Cl)C1(Cl)C5(Cl)C24Cl` (stereo not drawn) as the compound, how does the Potency read?
A: 18.4 µM (active)

Q: With `CCCCn1c(O)c(C(CC)=NCc2ccco2)c(=O)[nH]c1=O` as the compound, how does the Potency read?
A: inactive

Q: Which Potency does the source give for `O=C(CN1CCCC1=O)NCCc1ccccc1` here?
A: inactive

Q: Which Potency does the source give for `COC(=O)C1=C(c2ccc(Cl)c(C(F)(F)F)c2)C[C@@H]2CC[C@H]1N2C(=O)NC1CC1` here?
A: 14.6 µM (active)

Q: With `CCC1(c2ccccc2)C(=O)NC(=O)N(C)C1=O` (stereo not drawn) as the compound, how does the Potency read?
A: inactive

Q: For `O=c1c2ccccc2nc(CBr)n1-c1ccc(Cl)cc1`, which Potency is on record?
A: inactive

Q: Which Potency does the source give for `O=C(CCC(=O)N1C[C@H]2C[C@@H](C1)c1cccc(=O)n1C2)NCc1ccccc1C(F)(F)F` here?
A: inactive

Q: With `O=C(COc1ccc2ccccc2c1)N1CCN(Cc2ccncc2)CC1` as the compound, how does the Potency read?
A: inactive

Q: Which Potency does the source give for `CCCCCCN=C(CC)c1c(O)n(CCCC)c(=O)[nH]c1=O` here?
A: 14.6 µM (active)

Q: For `Cn1c(O)c(C=NCCCC(=O)O)c(=O)n(C)c1=O`, which Potency is on record?
A: inactive

Q: For `c1cc2c(cc1CCNC1CCCCCC1)OCO2`, which Potency is on record?
A: inactive

Q: With `CC(CC(C#N)(c1ccccc1)c1ccccc1)N1CCCCC1` (stereo not drawn) as the compound, how does the Potency read?
A: inactive

Q: With `CCOCCCNC(=O)c1c(NC(=O)c2nc(SC)ncc2Cl)sc2c1CCCC2` as the compound, how does the Potency read?
A: 6.51 µM (active)

Q: For `CCN1C[C@]2(COC)C(O)C[C@H](OC)[C@@]34C5C[C@]6(O)C(OC)C(O)[C@](OC(C)=O)(C5C6OC(=O)c5ccccc5)C(C(OC)C23)C14` (stereo partly drawn), which Potency is on record?
A: inactive

Q: For `CN(Cc1cccc2ncccc12)C(=O)c1cnn(-c2nccc(-c3ccccc3F)n2)c1C1CC1`, which Potency is on record?
A: 5.17 µM (active)

Q: Which Potency does the source give for `c1cncc(CNC2=NCCC2)c1` here?
A: inactive

Q: Which Potency does the source give for `CCCCC(=O)N/N=C/c1c(O)n(-c2ccccc2)c(=O)[nH]c1=O` here?
A: inactive

Q: For `Cc1cc(C)c2c(c1)NP(=S)(c1ccccc1)N2` (stereo not drawn), which Potency is on record?
A: inactive

Q: With `CC1(C)Cc2c(C#N)c(N3CCNCC3)nc(-c3ccco3)c2CS1` as the compound, how does the Potency read?
A: 18.4 µM (active)

Q: For `O=C1C2CCN(CC2)C1(CO)CO`, which Potency is on record?
A: 2.66 µM (active)

Q: With `O=C(COC(=O)Cc1ccccc1)Nc1ccc(F)cc1` as the compound, how does the Potency read?
A: inactive

Q: With `CCCCC/C=C\C/C=C\C/C=C\C/C=C\CCCCCC(=O)NCCO` as the compound, how does the activity change, negative = growth inhibition read?
A: -4.85% [at 4.12 µM]

Q: For `CCC(=O)CC(c1ccc([N+](=O)[O-])cc1)c1c(O)c2ccccc2oc1=O` (stereo not drawn), which Potency is on record?
A: inactive

Q: With `CC(C)N(CC#CCC1(O)c2ccccc2-c2ccccc21)C(C)C` as the compound, how does the Potency read?
A: inactive

Q: For `O=C(NC(=S)N1C[C@H]2C[C@H](C1)c1cccc(=O)n1C2)c1ccc(F)cc1`, which Potency is on record?
A: inactive

Q: For `CC(C)C(N)C(=O)OCCOCn1cnc2c(=O)[nH]c(N)nc21` (stereo not drawn), which Potency is on record?
A: 2.06 µM (active)

Q: With `O=C1NC(=O)C(CCc2ccccn2)(Cc2cccc(Cl)c2Cl)C(=O)N1c1ccc(Br)cc1` (stereo not drawn) as the compound, how does the Potency read?
A: inactive

Q: For `c1ccc(C(CN2CCCCC2)c2ccccc2)cc1`, which Potency is on record?
A: inactive

Q: Which Potency does the source give for `N#CC(C#N)=Cc1cc(O)c(O)c([N+](=O)[O-])c1` here?
A: inactive
